D1 agonist: human D1 receptor agonism; P21728; HEK293 T-REx D1 cells, calcium flux, agonist mode; activation, % at 2 µM; 360,000 compounds, 1% hits; AID 504660; in the data active = activation above about 30%; also: 0% is about no effect
Target sequence (P21728 whole entry, looked up): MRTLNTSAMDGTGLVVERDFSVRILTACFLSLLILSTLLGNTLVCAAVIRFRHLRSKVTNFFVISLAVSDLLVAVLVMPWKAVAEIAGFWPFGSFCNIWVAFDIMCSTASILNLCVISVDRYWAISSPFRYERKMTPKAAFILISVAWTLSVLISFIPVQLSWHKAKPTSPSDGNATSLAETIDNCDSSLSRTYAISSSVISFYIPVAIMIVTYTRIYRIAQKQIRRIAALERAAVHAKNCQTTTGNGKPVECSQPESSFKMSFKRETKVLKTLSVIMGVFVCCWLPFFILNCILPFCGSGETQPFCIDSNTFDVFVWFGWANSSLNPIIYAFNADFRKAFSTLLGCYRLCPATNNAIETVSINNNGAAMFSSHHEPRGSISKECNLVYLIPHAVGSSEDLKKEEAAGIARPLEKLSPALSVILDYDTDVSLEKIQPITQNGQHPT
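Inducible HEK293 T-REx D1 cells, force-coupled to calcium signalling, were plated at 4000 cells/well with tetracycline and held overnight at 30 C. After no-wash calcium dye loading, compound-evoked calcium rise over 180 s flagged agonists.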
D1 antag: antagonists of human D1 dopamine receptor. activity change, negative = inhibition, % at 10 µM. 360,000 compounds, 3.2% hits. HEK293 TREx D1 cells, calcium flux, dopamine EC80; hits give low values; in the data active = activity change below about -30%; also: % is scaled to controls: 0 for no effect and ±100 for the full control effect
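Using tetracycline-induced force-coupled D1 Hek293 cells and a calcium dye, signals were followed for 180 s after compound, then for 180 s after EC80 dopamine, to detect inhibitors.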
D1 potentiator: enhances dopamine response at the human D1 receptor. P21728. HEK293 TREx D1 cells, calcium flux, dopamine EC20 potentiation. potentiation, % at 10 µM. 360,000 compounds, 0.036% hits. AID 504651; in the data active = potentiation above about 30%; also: 0% is about no effect
D3 antag: D3 dopamine receptor (human) antagonism; max response, negative = inhibition, %; D3R cells, DiscoveRx beta-arrestin luminescence, antagonist mode; hits give low values; 360,000 compounds, 2.5% hits; P35462; AID 652054; in the data active = max response below about -50%; inconclusive = no clear call, values can overlap the other calls; also: % is scaled to controls: 0 for no effect and ±100 for the full control effect
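Cells plated overnight at 1500 cells/well, then exposed to library compounds with dopamine controls for 90 minutes at 37 degrees C. DiscoveRx reagent added for 30–60 minutes at room temperature; luminescence read, quantitative HTS format.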
DRD3 agonist: activates the human D3 dopamine receptor. D3R DiscoveRx beta-arrestin cells, luminescence, 90 min. AID 652048. P35462. 410,000 compounds, 0.58% hits. max activation, %; in the data active = max activation above about 30%; also: 0% is about no effect
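Agonist mode: compounds and dopamine controls were applied to plated cells for 90 min at 37 degrees C after an overnight attachment at 1500 cells/well. Luminescent read-out followed 30 - 60 minutes at room temperature with DiscoveRx detection reagent.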
* hit, by the source's call; ? = inconclusive; . = no result given. Most compounds without a hit are left out; they make up all but 6% or so of the library.

SMILES	D1 agonist	D1 antag	D1 potentiator	D3 antag	DRD3 agonist
COc1cc(N2CCCC2)c(OC)cc1/C=c1/sc2nc3ccccc3n2c1=O	46.6*	-18.4	-6.0	.	.
Cc1ccccc1/C=C/C(=O)c1ccc([N+](=O)[O-])o1	-1.3	-5.7	-8.4	-58.1*	-18.5
COc1ccc(C(=O)C(CN2CCOCC2)c2ccccc2)cc1 (centres undefined)	-0.1	-16.4	-7.7	-22.2	-17.1
Nc1nc2nc(-c3ccccc3)cc(C(F)(F)F)c2s1	-0.7	19.7	11.4	-8.1	-4.4
CCSc1nnc(NC(=O)C(NC(=O)c2ccc(Cl)cc2)C(C)C)s1 (centres undefined)	3.4	-6.6	-8.3	-60.6*	-33.0
O=C(NCCCN1CCN(c2ccccc2F)CC1)c1sc2ncccc2c1-n1cccc1	-0.6	-38.2*	-5.3	.	14.8
Cc1ccc(C(=O)N2CCCC(CCC(=O)N3CCN(c4ccccn4)CC3)C2)cc1C (centres undefined)	7.1	-39.5*	-5.3	-4.7	-7.3
CCC(CC)C(=O)Nc1cccc(-c2cn3cccnc3n2)c1	2.6	-33.8*	4.2	.	-15.2
Cc1cc(OCc2cc(C(=O)NCc3csc(C(C)C)n3)no2)cc(C)c1Cl	70.8*	-40.8*	5.7	-10.0	-0.1
CC(C)(C)C1CCc2c(sc(NC(=O)c3cccs3)c2C(N)=O)C1 (centres undefined)	3.8	11.5	32.8*	-6.5	-3.5
O=C(c1ccco1)c1n[nH]nc1-c1ccccc1	1.4	-7.6	-5.1	-69.9*	-1.7
O=C(O)CCCN1C(=O)NC2NC(=O)NC21 (centres undefined)	0.6	-31.4*	-5.2	-5.7	-11.9
COC(=O)c1cccc(S(=O)(=O)N2CCC(NC(=O)Nc3cccc(F)c3)CC2)c1	2.9	-23.0	-3.2	?	6.1
N[C@@H](Cc1ccc(O)cc1)c1nnc([C@H](CCC(=O)O)NC(=O)C2CCNCC2)o1	-0.5	-41.3*	-2.5	-13.5	12.6
CC(C)Cn1cc(NC(=O)NCc2ccc(Cl)cc2)c2ccccc2c1=O	0.3	3.8	-5.4	.	-4.4
Cc1ccc(O)c(NC(=S)NC(=O)Cc2ccc(Cl)cc2)c1	95.7*	-62.1*	-27.6	?	-10.0
O=C(Nc1ccc2c(c1)OCO2)C1CC(c2cccc(Br)c2)=NO1 (centres undefined)	1.5	-38.4*	-11.1	-18.4	5.9
Cc1cccc(N2C(=O)CSC23C(=O)N(CC(=O)Nc2cccc(Cl)c2)c2ccccc23)c1 (centres undefined)	11.1	-12.7	-8.9	.	32.4*
CCCN1C(=O)C2(c3ccccc31)c1c(oc3ccccc3c1=O)C(=O)N2CCO (centres undefined)	-0.2	-8.7	0.7	.	-2.7
CC(C)CCNC(=O)CN1C(=O)c2cccnc2Sc2ccccc21	0.2	6.7	-4.2	.	-4.0
O=C(Nc1ccncc1)c1ccc(Cl)c(S(=O)(=O)N2CCCCC2)c1	18.0	-38.6*	-8.5	20.6	2.8
c1ccc(OCCN2CCNCC2)cc1	.	.	.	-4.3	-13.3
COc1ccc(CNC(=O)c2ccc3nc(CCc4ccccc4)oc3c2)c(OC)c1	29.6	-41.9*	-2.5	.	7.8
COc1ccc(C(CCNC(C)c2ccccc2)c2ccc(F)cc2)cc1 (centres undefined)	55.5*	0.4	4.2	?	-8.0
N#C/C(=C\c1cccn1S(=O)(=O)c1cccc(C#N)c1)S(=O)(=O)c1ccc(F)cc1	.	.	.	-17.0	-2.7
SMILES	D1 agonist	D1 antag	D1 potentiator	D3 antag	DRD3 agonist
COc1ccc(CNC(=O)COC(=O)CCCOc2ccc(Cl)cc2Cl)cc1	30.7*	-3.0	4.2	4.9	-4.6
CCOc1ccc(CCNC(=O)c2cnc3c(-c4ccc(F)cc4)c(C)nn3c2C)cc1OCC	2.9	13.0	-3.9	.	-17.7
CCCCC(C(=O)O)C(C)CC(=O)Nc1ccn(-c2ccccc2)n1 (centres undefined)	2.3	-59.5*	-4.2	16.1	6.9
CNCc1ccccc1OCC(=O)Nc1ccccc1	2.7	6.1	-0.2	-51.6*	-19.6
CSc1ccc(CCNC(=O)CCCn2nc(C)c3sc4ccccc4c3c2=O)cc1	8.1	-69.0*	-0.7	.	5.1
CC(=O)C1=CCC(c2ccccc2)N(S(=O)(=O)c2ccccc2C)C1 (centres undefined)	.	.	.	0.0	1.0
Cc1ccc2nc(SCc3nnc(-c4cccs4)o3)[nH]c2c1	0.8	-37.1*	-1.1	7.1	0.3
CC(CN1CCN(c2ccccc2)CC1)c1ccccc1 (centres undefined)	22.1	-58.8*	-15.0	-64.3*	-29.3
CCC(CC)C(=O)Nc1ccncc1	0.4	-46.3*	-6.5	.	.
CCOc1ccc(CCN2C(=O)C(=O)N([C@@H](CC(C)C)CN3CCC[C@H]3CN3C(=O)C(=O)NC[C@@H]3CC(C)C)C[C@@H]2Cc2ccc(O)cc2)cc1	.	.	.	-14.1	4.1
Cc1cc(O)cc(C)c1NS(=O)(=O)c1ccc2ccccc2c1	2.8	-1.1	-5.3	-3.4	-7.3
COC(=O)c1c(NC(=O)c2ccc(OC)cc2OC)sc2c1CCCCC2	-0.3	4.6	-3.1	.	1.8
CSc1nc(NC(C)(C)C)nc(Oc2ccc(=O)[nH]n2)n1	0.6	5.0	-2.8	?	-5.2
COc1cccc(NC(=O)CCN2CCN(c3ccccc3F)CC2)c1	1.7	-2.5	9.6	?	39.3*
CCOC(=O)CN1C(=O)C(C)(C)Oc2ccc(C(=O)Nc3ccccc3OC)cc21	0.6	-0.1	-8.0	-95.3*	3.1
NC(=O)c1oc2ccccc2c1NC(=O)c1nc2ccccc2s1	3.0	9.2	4.3	-8.2	9.2
COc1ccc(CN2C[C@@H](CO)O[C@@H](n3cnc4c(NCc5cc(OC)c(OC)c(OC)c5)ncnc43)C2)cc1	.	.	.	-23.3	-10.6
CCN(CCCNC(=O)CNC(=O)c1nn(-c2ccc(OC)cc2)c(=O)c2ccccc12)c1cccc(C)c1	1.1	5.3	0.8	14.7	3.0
CCCN(CCC)Cc1c(C(=O)N/N=C/c2cccs2)nnn1-c1nonc1N	2.6	-15.9	-8.6	-13.7	-20.3
Cc1ccc(-c2csc(NC(=O)c3cccc(S(=O)(=O)N4CCN(C)CC4)c3)n2)cc1	6.6	-12.7	-11.2	-25.3	-2.2
O=C(Nc1cccc(Oc2ccccc2)c1)C1Cc2c(-c3ccc4c(c3)OCO4)ccnc2O1 (centres undefined)	.	.	.	-15.2	-8.9
C(=C\c1ccco1)/C1=NN(c2ccccc2)C(c2ccco2)C1 (centres undefined)	44.6*	6.7	-7.8	-1.5	0.9
O=C(O)c1ccccc1NC(=O)N1c2ccccc2Sc2ccccc21	-2.2	-25.4	2.5	.	-6.8
Cc1ccccc1-c1cccc([C@@H]2C[C@H]3[C@H](CON3C)CN2Cc2cc(Cl)cc(Cl)c2)c1	.	.	.	-13.5	-3.2
CN(C)c1cccc(C(=O)OCC(=O)N(C)c2ccccc2)c1	3.9	1.2	0.7	-3.6	2.5
